This is an account of results in PubChem BioAssay (NCI).

Structures are written as SMILES. About 83,000 compounds went through this panel and 20% of them were active in at least one assay; those are over-represented in the sample as a whole.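 Interpretation: 100, growth as untreated; towards 0, rising growth inhibition; 0, no net growth; 0 to -100, cell death. Compounds scoring below 10 were considered active.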 Values without a mark were called inactive. Activity calls are given as the source filed them.

Test systems include RPMI-8226 leukemia; OVCAR-8 ovarian; OVCAR-5 ovarian; OVCAR-4 ovarian; SK-OV-3 ovarian; IGROV1 ovarian; OVCAR-3 ovarian; HS 578T breast; NCI/ADR-RES ovarian; T-47D breast; BT-549 breast; MDA-MB-435 melanoma; SW-620 colon; MCF7 breast; HCT-116 colon; HCC-2998 colon; KM12 colon.
Experiment in all cases: NCI-60 one-dose screen, 48 h (100 = growth as untreated, 0 = no growth, -100 = all killed)
What all share (conditions): 10 µM unless noted

`CNC(=O)c1[nH]cc(-c2ccccc2)c1-c1cc(OC)c2c(c1OC)OCO2`: the growth is 105% with RPMI-8226 leukemia; 100% in the experiment on OVCAR-8 ovarian; 101% in the experiment on OVCAR-5 ovarian; 106% with OVCAR-4 ovarian; 108% in the experiment with SK-OV-3 ovarian; 103% in the experiment with IGROV1 ovarian. The growth was 94.9% in the experiment with OVCAR-3 ovarian; 102% with HS 578T breast; 101% in the experiment on NCI/ADR-RES ovarian; 88.7% in the experiment with T-47D breast; 95.6% with BT-549 breast; 102% in the experiment with MDA-MB-435 melanoma. Also, the growth in the experiment on SW-620 colon is 99.9%; with MCF7 breast, 99.9%; in the experiment on HCT-116 colon, 99.5%; in the experiment with HCC-2998 colon, 102%; in the experiment with KM12 colon it was 96.9%.
For the compound `COC(=O)/C=C1\S/C(=N\Nc2ccc([N+](=O)[O-])cc2[N+](=O)[O-])N(C2CCCCC2)C1=O`, the growth in the experiment with RPMI-8226 leukemia was -21.8% (active); with OVCAR-8 ovarian it was 35.4%; in the experiment on OVCAR-5 ovarian, 84.3%; with OVCAR-4 ovarian it was 47.1%; in the experiment with SK-OV-3 ovarian, 96.8%; in the experiment with IGROV1 ovarian, 58.4%. The growth with OVCAR-3 ovarian is 25.2%; in the experiment on HS 578T breast, 65.2%; with NCI/ADR-RES ovarian, 29.7%; with T-47D breast, 12.9%; in the experiment with BT-549 breast, 86%; in the experiment with MDA-MB-435 melanoma, 79%. Further, the growth in the experiment with SW-620 colon was 22.7%; in the experiment on MCF7 breast it was 23.1%; in the experiment on HCT-116 colon, 29.8%; with HCC-2998 colon, 63.1%; in the experiment on KM12 colon, 45.9%.
Consider `C[C@]12CC[C@@H]3c4cc(OC(F)F)c(OS(N)(=O)=O)cc4CC[C@H]3[C@@H]1CC[C@@H]2O`, for which the growth with RPMI-8226 leukemia is 17.8%; in the experiment on OVCAR-8 ovarian, 35.3%; in the experiment on OVCAR-5 ovarian, 49.3%; in the experiment with OVCAR-4 ovarian it was 63.2%; in the experiment on SK-OV-3 ovarian, 40.8%; in the experiment on IGROV1 ovarian it was 34.5%. Further, the growth was -49.8% (active) with OVCAR-3 ovarian; 27.8% in the experiment on HS 578T breast; -1.45% (active) with NCI/ADR-RES ovarian; 43.7% with T-47D breast; 41.8% in the experiment on BT-549 breast; -70.8% (active) in the experiment with MDA-MB-435 melanoma. Also, the growth in the experiment on SW-620 colon is 28.1%; in the experiment with MCF7 breast, 22.1%; in the experiment on HCT-116 colon, 21.3%; with HCC-2998 colon, 16.2%; in the experiment with KM12 colon, 12.2%.
For the compound `COc1ccc(-c2[nH]ncc2-c2cc3c(c(OC)c2)OCC(=O)N3)cc1`, the growth in the experiment with RPMI-8226 leukemia was 29.3%; in the experiment with OVCAR-8 ovarian it was 23.5%; with OVCAR-5 ovarian, 36.7%; with OVCAR-4 ovarian, 54.4%; in the experiment with SK-OV-3 ovarian it was 19.8%; with IGROV1 ovarian it was 38.2%. Further, the growth in the experiment with OVCAR-3 ovarian was -4.58% (active); in the experiment on HS 578T breast, -2.19% (active); in the experiment with NCI/ADR-RES ovarian, 29.7%; with T-47D breast it was 27.2%; in the experiment on BT-549 breast, 38.4%; in the experiment with MDA-MB-435 melanoma, -56.6% (active). The growth in the experiment on SW-620 colon was 12.6%; in the experiment with MCF7 breast, 15.6%; with HCT-116 colon it was 13%; in the experiment with HCC-2998 colon, 35.2%; with KM12 colon it was 23.1%.
In the case of `Cc1ccc(/C=C2\Oc3ccc(O)c(O)c3C2=O)cc1`, the growth was 51.1% with RPMI-8226 leukemia; 44.5% with OVCAR-8 ovarian; 68.5% in the experiment on OVCAR-5 ovarian; 43.7% in the experiment with OVCAR-4 ovarian; 63.6% in the experiment on SK-OV-3 ovarian; 38.1% with IGROV1 ovarian. The growth was 11.7% in the experiment on OVCAR-3 ovarian; 62.5% in the experiment with HS 578T breast; 45.1% with NCI/ADR-RES ovarian; 47.3% in the experiment with T-47D breast; 43.1% in the experiment with BT-549 breast; 82.4% in the experiment with MDA-MB-435 melanoma. For the same compound, the growth in the experiment with SW-620 colon was 30.7%; in the experiment on MCF7 breast, 31.6%; in the experiment on HCT-116 colon, 17.8%; in the experiment on HCC-2998 colon it was 70.2%; with KM12 colon, 77%.
Take `NC1=C(c2nn[nH]n2)C(c2ccccc2Cl)c2ccc3ccccc3c2O1` (stereo not drawn): the growth was 71.7% in the experiment on RPMI-8226 leukemia; 86% in the experiment on OVCAR-8 ovarian; 109% in the experiment on OVCAR-5 ovarian; 81.5% in the experiment with OVCAR-4 ovarian; 86.2% in the experiment with SK-OV-3 ovarian; 63.2% in the experiment on IGROV1 ovarian. The growth in the experiment with OVCAR-3 ovarian is 69.6%; in the experiment on HS 578T breast, 80.3%; in the experiment with NCI/ADR-RES ovarian, 55.9%; in the experiment with T-47D breast, 69.3%; in the experiment with BT-549 breast, 93.1%; with MDA-MB-435 melanoma, -10.3% (active). Moreover, the growth with SW-620 colon was 48.8%; in the experiment with MCF7 breast, 41.3%; in the experiment with HCT-116 colon, 63.1%; with HCC-2998 colon, 98.6%; in the experiment on KM12 colon, 60.4%.
Regarding `CCC12CCC[N+]3([O-])CCC4(C(=Nc5ccccc54)C(O)(C(=O)OC)C1)C23` (stereo not drawn), the growth is 99.9% with RPMI-8226 leukemia; 102% in the experiment on OVCAR-8 ovarian; 93.6% in the experiment on OVCAR-5 ovarian; 106% in the experiment on OVCAR-4 ovarian; 103% with SK-OV-3 ovarian; 138% with IGROV1 ovarian. The growth with OVCAR-3 ovarian is 106%; in the experiment with HS 578T breast, 92.7%; in the experiment with NCI/ADR-RES ovarian, 103%; with T-47D breast, 94.8%; in the experiment with BT-549 breast, 102%; with MDA-MB-435 melanoma it was 112%. The growth was 95.4% with SW-620 colon; 116% in the experiment on MCF7 breast; 94.5% in the experiment with HCT-116 colon; 97.8% in the experiment on HCC-2998 colon; 99.6% in the experiment on KM12 colon.
Regarding `Cc1onc2c(-c3ccccc3)n[nH]c(=O)c12`, the growth with RPMI-8226 leukemia was 107%; in the experiment with OVCAR-8 ovarian, 116%; in the experiment on OVCAR-5 ovarian, 98.8%; in the experiment with OVCAR-4 ovarian, 108%; in the experiment on SK-OV-3 ovarian it was 87.1%; in the experiment with IGROV1 ovarian it was 140%. Further, the growth with OVCAR-3 ovarian was 106%; in the experiment on HS 578T breast, 127%; in the experiment on NCI/ADR-RES ovarian it was 106%; in the experiment on T-47D breast, 83.3%; with BT-549 breast it was 67.7%; with MDA-MB-435 melanoma, 96.9%. Besides, the growth is 111% in the experiment on SW-620 colon; 89.8% in the experiment with MCF7 breast; 104% in the experiment with HCT-116 colon; 94.8% in the experiment on HCC-2998 colon; 107% in the experiment with KM12 colon.
On to `CCN1C(=O)N(CC)C2Nn3c(s/c(=C4\C(=O)N(CCC(C)C)c5ccccc54)c3=O)=NC21` (stereo not drawn), for which the growth is 73.7% in the experiment on RPMI-8226 leukemia; 86% with OVCAR-8 ovarian; 102% with OVCAR-5 ovarian; 63.5% in the experiment with OVCAR-4 ovarian; 98.7% with SK-OV-3 ovarian; 63.8% with IGROV1 ovarian. For the same compound, the growth is 75.8% in the experiment on OVCAR-3 ovarian; 81.4% in the experiment with HS 578T breast; 57.8% with NCI/ADR-RES ovarian; 36.3% with T-47D breast; 99.6% in the experiment on BT-549 breast; 12.5% in the experiment with MDA-MB-435 melanoma. The growth in the experiment on SW-620 colon is 61.1%; in the experiment on MCF7 breast it was 15.1%; in the experiment on HCT-116 colon it was 12.6%; in the experiment with HCC-2998 colon it was 99.8%; in the experiment with KM12 colon, 67.9%.
